Experimental data as given in PubChem BioAssay (Tox21).
“And” between values parts separate entries of the source, which are not always exact repeats. Equal values may be shown once. Results filed as inconclusive are left out. Some compounds were tested as several samples or in several runs, with calls that do not always agree. The source made the active and inactive calls. Calls come from the whole dose curve; as a rule, active = well fitted inhibition curve with a large enough effect in the repeat runs; inconclusive = weak or mixed curves; inactive = no such curve, though single readings can be large or run the other way.

molecular target: Cytochrome P450 3A4 (Homo sapiens) (UniProt P08684); experiment: Cytochrome P450 Family 3 Subfamily A Member 4 (CYP3A4) small molecule antagonists: luciferase reporter qHTS assay (AID 1671201); settings: P450-Glo CYP3A4 enzyme, luciferin luminescence, 1 h; series mostly up to 115 µM; activity change, negative = inhibition: at the top concentration; note: nearly all actives have a fitted effect of over 50% in size
Summary of the method: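 Relative luminescence units after 20 min with luciferin detection reagent served as read-out. Beforehand, CYP3A4 turned over a proluciferin substrate for 1 h at room temperature with NADPH regeneration, following 10 min compound preincubation.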
% is set by controls: 0 for no effect and ±100 for the full control effect; potency is the fitted concentration of half-maximal effect.

Chain of Cytochrome P450 3A4 (Homo sapiens) (P08684 whole entry, looked up): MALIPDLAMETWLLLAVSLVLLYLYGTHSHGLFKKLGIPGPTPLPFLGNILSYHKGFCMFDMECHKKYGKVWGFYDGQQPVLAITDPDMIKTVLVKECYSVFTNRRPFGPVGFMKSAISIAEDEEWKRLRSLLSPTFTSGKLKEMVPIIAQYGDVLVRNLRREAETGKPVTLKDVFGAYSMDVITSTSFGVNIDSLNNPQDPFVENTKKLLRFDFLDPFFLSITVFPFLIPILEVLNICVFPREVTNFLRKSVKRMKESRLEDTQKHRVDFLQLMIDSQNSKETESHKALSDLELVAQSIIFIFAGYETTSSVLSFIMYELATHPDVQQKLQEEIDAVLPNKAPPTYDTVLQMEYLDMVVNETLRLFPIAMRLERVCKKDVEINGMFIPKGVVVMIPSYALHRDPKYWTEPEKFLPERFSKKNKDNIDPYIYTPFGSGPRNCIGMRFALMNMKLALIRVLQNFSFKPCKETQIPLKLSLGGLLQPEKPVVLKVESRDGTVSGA

Compound | activity change, negative = inhibition | Potency
c1ccc(Sc2ccccc2)cc1 | 49.8% (inactive) | 
Clc1ccc(C(c2ccccc2Cl)C(Cl)Cl)cc1 (stereo unspecified) |  | inactive
CC(=O)OC(OC(C)=O)c1ccc([N+](=O)[O-])o1 | -3.16% (inactive) | 
CN(C)CCCN1c2ccccc2Sc2ccc(C(F)(F)F)cc21 | 2.59% [at 52.9 µM] (inactive) | 
O=C1OC(OC(=O)c2cccnc2Nc2cccc(C(F)(F)F)c2)c2ccccc21 (stereo unspecified) | 72.3% [at 52.9 µM] (inactive) | 
CCCCN(C)C | 3.85% (inactive) | 
Oc1c(Br)cc(Br)c2cccnc12 | 8.48% [at 52.9 µM] (inactive) | 
Cc1ccc2ccc3cccc4ccc1c2c34 |  | 20 µM (active)
NCCCCCCNCCCCCCN |  | 3.5 µM (active)
CCCCCCC(C)Nc1ccc(Nc2ccccc2)cc1 (stereo unspecified) |  | 35.6 µM (active)
c1ccc(Nc2cccc3ccccc23)cc1 |  | 36.1 µM (active) and 79.6 µM (active)
CCCC(CC)CCCCCCCN (stereo unspecified) |  | 3.25 µM (active)
COc1cc(C(C)C)c2c(c1)S(=O)(=O)N(COc1cc(=O)n3cccc(OCCN4CCCCC4)c3n1)C2=O |  | 0.301 µM (active)
C[Si](C)(C)Cl | 12.8% (inactive) | 
CO[C@H]1C=CO[C@@]2(C)Oc3c(C)c(O)c4c(O)c(cc(O)c4c3C2=O)NC(=O)/C(C)=C\C=C/[C@H](C)[C@H](O)[C@@H](C)[C@@H](O)[C@@H](C)[C@H](OC(C)=O)[C@@H]1C |  | 1.27 µM (active)
CCCCCCOc1cc(C)c(O)c(C)c1C |  | 28.6 µM (active)
CCCCCCCCCCCCCCNCCO | -15.5% [at 52.9 µM] (inactive) | 
O=C(O)CCCCCCC(=O)O | 2.16% (inactive) | 

Compound | activity change, negative = inhibition | Potency
CC1=CCC(=O)O1 | 3.12% (inactive) | 
O=C(Oc1ccccc1)c1cccc(C(=O)Oc2ccccc2)c1 | 17.8% (inactive) | 
CCCCCCCCCCc1ccccc1 | 6.71% (inactive) | 
c1cc2c3c(c1)ccc1cccc(c13)C2 | -8.9% (inactive) | 
CC(C)(c1cc(Br)c(O)c(Br)c1)c1cc(Br)c(O)c(Br)c1 |  | 56.2 µM (active) and inactive
CCN(CC)c1ccc(N)cc1 |  | 11.6 µM (active)
CC[N+](CC)(CC)Cc1ccccc1 | -0.752% (inactive) | 
CCc1c(C(=O)O)c(=O)cnn1-c1ccc(Cl)cc1 | 14.9% (inactive) | 
c1cc[nH]c1 | 2.79% (inactive) | 
CC(C)N=C(N)/N=C(\N)Nc1ccc(Cl)cc1 | -18.6% [at 52.9 µM] (inactive) | 
O=C1NCN(c2ccccc2)C12CCN(CCCC(c1ccc(F)cc1)c1ccc(F)cc1)CC2 | -1.1% [at 52.9 µM] (inactive) | 
CC(=O)c1ccccc1N | -4.92% (inactive) | 
COc1cccc(O)c1 | -8.86% (inactive) | 
CC(C)c1ccccc1N |  | 28.3 µM (active)
O=C(O)CC(=O)O | 5.36% (inactive) | 
CC(C)OC(=O)c1cc(C(=O)OC(C)C)cc([N+](=O)[O-])c1 | 21.1% (inactive) | 
NC1(c2ccc(-c3nc4ccn5c(=O)[nH]nc5c4cc3-c3ccccc3)cc2)CCC1 | -4.83% [at 52.9 µM] (inactive) | 
c1ccc2c(c1)CCC2 | 4.75% (inactive) | 
